# Laboratory results: PubChem BioAssay (EPA / NIEHS)
# Results filed as inconclusive are left out. The source made the active and inactive calls. The calls were made as follows: active = hit-call score of the fitted dose curve at least 0.9, where 1 is the maximum; inconclusive = response in the unintended direction; inactive = score below 0.9.
# What was measured:
# [1] = target: human Neurokinin, NK2 Receptor, TACR2 (gene 6865) (UniProt P21452); assay: NVS_GPCR_hNK2: NovaScreen (NVS) G Protein-Coupled Receptor Assay for human Neurokinin, NK2 Receptor (AID 2283278);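 also: actives reduce bound radioligand signal relative to DMSO baseline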
# Chain of human Neurokinin, NK2 Receptor, TACR2 (gene 6865) (P21452 whole entry, looked up): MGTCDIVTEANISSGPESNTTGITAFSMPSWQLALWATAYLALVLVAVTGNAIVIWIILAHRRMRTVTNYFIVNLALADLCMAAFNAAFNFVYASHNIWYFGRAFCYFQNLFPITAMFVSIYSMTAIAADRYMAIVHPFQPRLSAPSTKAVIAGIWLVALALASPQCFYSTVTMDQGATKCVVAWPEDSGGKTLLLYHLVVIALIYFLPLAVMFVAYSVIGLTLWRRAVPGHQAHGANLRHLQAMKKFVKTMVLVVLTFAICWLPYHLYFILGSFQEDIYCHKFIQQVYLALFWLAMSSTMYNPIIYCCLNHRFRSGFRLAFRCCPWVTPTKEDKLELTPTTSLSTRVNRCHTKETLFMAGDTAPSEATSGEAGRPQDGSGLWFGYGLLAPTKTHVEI
# How it was run: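 Filter-based scintillation counting measured radioligand bound to receptor extracted from CHO cells, 4 hours after compound addition. Chemicals screened first at 25 uM in duplicate, with actives retested in concentration series relative to DMSO.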
# [2] = target: human Orphanin, Opioid Related Nociceptin Receptor 1 (ORL1), OPRL1 (gene 4987) (UniProt P41146); assay: NVS_GPCR_hORL1: NovaScreen (NVS) G Protein-Coupled Receptor Assay for human Orphanin, Opioid Related Nociceptin Receptor 1 (ORL1) (AID 2283283)
# Chain of human Orphanin, Opioid Related Nociceptin Receptor 1 (ORL1), OPRL1 (gene 4987) (P41146 whole entry, looked up): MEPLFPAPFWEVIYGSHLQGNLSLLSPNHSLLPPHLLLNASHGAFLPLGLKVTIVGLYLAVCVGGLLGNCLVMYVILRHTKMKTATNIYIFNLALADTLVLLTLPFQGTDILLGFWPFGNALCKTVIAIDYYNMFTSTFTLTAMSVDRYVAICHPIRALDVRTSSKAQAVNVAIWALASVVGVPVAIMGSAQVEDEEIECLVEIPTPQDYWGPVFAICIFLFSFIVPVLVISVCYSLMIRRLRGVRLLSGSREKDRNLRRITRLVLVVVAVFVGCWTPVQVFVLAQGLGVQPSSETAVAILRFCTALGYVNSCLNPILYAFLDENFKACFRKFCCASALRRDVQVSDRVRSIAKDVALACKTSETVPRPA
# How it was run: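 Filter-based radioligand displacement with receptor extracted from HEK293 cells, read 1 hour after dosing by scintillation counting. Duplicate single-point screen at 25 uM; qualifying chemicals then run in concentration-response to 50 uM, analysed relative to DMSO.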
# [3] = target: human Opioid Receptor Mu (Opiate Mu), OPRM1 (gene 4988) (UniProt P35372); assay: NVS_GPCR_hOpiate_mu: NovaScreen (NVS) G Protein-Coupled Receptor Assay for human Opioid Receptor Mu (Opiate Mu) (AID 2283290);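 also: hits lower bound tracer signal versus DMSO meaning displacement of the ligand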
# Chain of human Opioid Receptor Mu (Opiate Mu), OPRM1 (gene 4988) (P35372 whole entry, looked up): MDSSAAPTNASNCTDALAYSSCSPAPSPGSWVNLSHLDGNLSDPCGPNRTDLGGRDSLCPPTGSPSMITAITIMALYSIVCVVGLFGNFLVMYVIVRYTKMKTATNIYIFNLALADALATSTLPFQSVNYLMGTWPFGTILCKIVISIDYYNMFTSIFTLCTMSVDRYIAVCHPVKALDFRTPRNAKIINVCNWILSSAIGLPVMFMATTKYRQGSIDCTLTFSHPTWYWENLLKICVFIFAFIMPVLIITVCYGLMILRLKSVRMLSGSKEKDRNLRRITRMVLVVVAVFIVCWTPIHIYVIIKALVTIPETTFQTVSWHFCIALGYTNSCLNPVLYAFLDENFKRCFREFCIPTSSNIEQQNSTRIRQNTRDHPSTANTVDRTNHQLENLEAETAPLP
# How it was run: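 CHO-derived receptor protein, cell-free; radioligand displacement, filtration + scintillation counting, read at 2.5 h. DMSO = negative control/baseline. Primary: 25 uM single conc, duplicate; secondary: concentration series.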
# [4] = target: human Purinergic Receptor P2Y, P2RY1 (gene 5028) (UniProt P47900); assay: NVS_GPCR_hPY2: NovaScreen (NVS) G Protein-Coupled Receptor Assay for human Purinergic Receptor P2Y (AID 2283281)
# Chain of human Purinergic Receptor P2Y, P2RY1 (gene 5028) (P47900 whole entry, looked up): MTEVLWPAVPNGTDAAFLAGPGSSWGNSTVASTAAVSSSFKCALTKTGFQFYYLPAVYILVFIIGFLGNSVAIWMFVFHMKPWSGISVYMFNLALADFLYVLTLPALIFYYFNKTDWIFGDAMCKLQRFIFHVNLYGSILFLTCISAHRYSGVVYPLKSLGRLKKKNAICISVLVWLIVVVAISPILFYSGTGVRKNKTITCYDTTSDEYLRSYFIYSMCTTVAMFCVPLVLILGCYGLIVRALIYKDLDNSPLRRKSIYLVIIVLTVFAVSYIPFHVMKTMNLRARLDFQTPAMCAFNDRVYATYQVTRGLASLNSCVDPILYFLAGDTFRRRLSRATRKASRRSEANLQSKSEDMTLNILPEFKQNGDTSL
# How it was run: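 Cell-free radioligand binding using U937-derived protein, 1 h after dosing, filter-based scintillation counting. Screened in duplicate at 25 uM; actives rerun as concentration-response up to 50 uM; loss of signal versus DMSO.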
# [5] = target: human Thromboxane A2 Receptor (TXA2), TBXA2R (gene 6915) (UniProt P21731); assay: NVS_GPCR_hTXA2: NovaScreen (NVS) G Protein-Coupled Receptor Assay for human Thromboxane A2 Receptor (TXA2) (AID 2283282);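 also: actives reduce bound radioligand signal relative to DMSO baseline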
# Chain of human Thromboxane A2 Receptor (TXA2), TBXA2R (gene 6915) (P21731 whole entry, looked up): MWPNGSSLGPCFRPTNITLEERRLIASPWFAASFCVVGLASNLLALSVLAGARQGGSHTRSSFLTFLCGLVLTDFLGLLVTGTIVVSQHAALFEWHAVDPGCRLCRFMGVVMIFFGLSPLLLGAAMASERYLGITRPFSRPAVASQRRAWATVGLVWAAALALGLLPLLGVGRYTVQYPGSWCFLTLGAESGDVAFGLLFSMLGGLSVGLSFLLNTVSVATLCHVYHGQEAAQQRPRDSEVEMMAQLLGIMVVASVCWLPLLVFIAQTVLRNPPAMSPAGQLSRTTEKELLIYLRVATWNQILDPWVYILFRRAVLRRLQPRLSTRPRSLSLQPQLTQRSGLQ
# How it was run: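 Human platelet membranes tested for radioligand displacement by filtration and scintillation counting 1 h post-dose. Screened in duplicate at 25 uM; activity fitted as signal loss relative to DMSO.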
# [6] = tested on: 5-hydroxytryptamine receptor 2C (pig); assay: NVS_GPCR_p5HT2C: NovaScreen (NVS) G Protein-Coupled Receptor Assay for pig Serotonin, 5-Hydroxytryptamine Receptor 2C (5HT2C) (AID 2283288)
# How it was run: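 Pig choroid plexus membranes; radioligand competitive binding, filter-based scintillation counting, read 1 h after dosing. Primary screen in duplicate at 25 uM; actives then run as concentration series; loss of signal versus DMSO baseline.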
# [7] = target: mouse Cholecystokinin, CCK2 Receptor (CCKB), Cckbr (gene 12426) (UniProt P56481); assay: NVS_GPCR_mCKKBCentral: NovaScreen (NVS) G Protein-Coupled Receptor Assay for mouse Cholecystokinin, CCK2 Receptor (CCKB) (AID 2283293)
# Chain of mouse Cholecystokinin, CCK2 Receptor (CCKB), Cckbr (gene 12426) (P56481 whole entry, looked up): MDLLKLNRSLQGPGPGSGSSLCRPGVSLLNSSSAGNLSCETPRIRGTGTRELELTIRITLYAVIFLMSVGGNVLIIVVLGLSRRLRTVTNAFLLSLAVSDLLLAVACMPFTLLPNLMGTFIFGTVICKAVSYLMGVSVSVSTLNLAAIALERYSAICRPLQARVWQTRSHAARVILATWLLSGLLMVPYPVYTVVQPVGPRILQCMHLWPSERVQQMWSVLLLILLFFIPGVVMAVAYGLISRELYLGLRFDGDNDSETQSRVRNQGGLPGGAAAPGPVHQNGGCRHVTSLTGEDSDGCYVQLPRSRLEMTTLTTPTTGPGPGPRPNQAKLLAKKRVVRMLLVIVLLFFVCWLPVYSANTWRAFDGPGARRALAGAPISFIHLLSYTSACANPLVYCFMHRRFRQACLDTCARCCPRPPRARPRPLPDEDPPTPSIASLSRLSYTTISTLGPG
# How it was run: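 Radioligand displacement binding on mouse forebrain membranes, 2 h exposure, filter-based scintillation counting. Primary screen in duplicate at 25 uM; actives (e.g. ≥30% inhibition) retested in concentration-response up to 50 uM; loss of binding signal relative to DMSO.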
# [8] = target: mouse Cholecystokinin, CCK1 Receptor (CCKA), Cckar (gene 12425) (UniProt O08786); assay: NVS_GPCR_mCCKAPeripheral: NovaScreen (NVS) G Protein-Coupled Receptor Assay for mouse Cholecystokinin, CCK1 Receptor (CCKA) (AID 2283285)
# Chain of mouse Cholecystokinin, CCK1 Receptor (CCKA), Cckar (gene 12425) (O08786 whole entry, looked up): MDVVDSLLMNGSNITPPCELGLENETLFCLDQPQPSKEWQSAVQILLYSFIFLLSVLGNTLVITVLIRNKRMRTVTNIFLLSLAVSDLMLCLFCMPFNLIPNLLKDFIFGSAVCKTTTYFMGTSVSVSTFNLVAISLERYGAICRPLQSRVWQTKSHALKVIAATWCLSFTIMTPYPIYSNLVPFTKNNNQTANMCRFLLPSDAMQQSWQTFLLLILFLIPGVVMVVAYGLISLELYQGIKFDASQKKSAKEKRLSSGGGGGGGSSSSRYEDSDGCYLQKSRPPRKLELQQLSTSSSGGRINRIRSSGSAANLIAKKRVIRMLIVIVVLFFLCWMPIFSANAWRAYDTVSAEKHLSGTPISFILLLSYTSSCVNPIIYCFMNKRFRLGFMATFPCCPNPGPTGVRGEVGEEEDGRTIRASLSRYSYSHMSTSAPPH
# Protocol: NVS_GPCR_mCCKAPeripheral is a biochemical, single-readout assay that uses extracted gene-proteins from Mouse pancreatic membranes in a tissue-based cell-free assay. Measurements were taken 2 hours after chemical dosing in a 96-well plate.NVS_GPCR_mCCKAPeripheral is one of one assay component(s) measured or calculated from the NVS_GPCR_mCCKAPeripheral assay. It is designed to make measurements of radioligand binding, a form of binding reporter, as detected with scintillation counting signals by Filter-based radiodetection technology.Data from the assay component NVS_GPCR_mCCKAPeripheral was analyzed into 1 assay endpoint. This assay endpoint, NVS_GPCR_mCCKAPeripheral, was analyzed in the positive analysis fitting direction relative to DMSO as the negative control and baseline of activity. Using a type of binding reporter, loss-of-signal activity can be used to understand changes in the binding as they relate to the gene Cckar. Furthermore, this assay endpoint can be referred to as a primary readout, because the performed assay has only produced 1 assay endpoint. To generalize the intended target to other relatable targets, this assay endpoint is annotated to the gpcr intended target family, where the subfamily is rhodopsin-like receptor. […]
# [9] = target: human Opioid Receptor Delta 1 (Opiate D1), OPRD1 (gene 4985) (UniProt P41143); assay: NVS_GPCR_hOpiate_D1: NovaScreen (NVS) G Protein-Coupled Receptor Assay for human Opioid Receptor Delta 1 (Opiate D1) (AID 2283280)
# Chain of human Opioid Receptor Delta 1 (Opiate D1), OPRD1 (gene 4985) (P41143 whole entry, looked up): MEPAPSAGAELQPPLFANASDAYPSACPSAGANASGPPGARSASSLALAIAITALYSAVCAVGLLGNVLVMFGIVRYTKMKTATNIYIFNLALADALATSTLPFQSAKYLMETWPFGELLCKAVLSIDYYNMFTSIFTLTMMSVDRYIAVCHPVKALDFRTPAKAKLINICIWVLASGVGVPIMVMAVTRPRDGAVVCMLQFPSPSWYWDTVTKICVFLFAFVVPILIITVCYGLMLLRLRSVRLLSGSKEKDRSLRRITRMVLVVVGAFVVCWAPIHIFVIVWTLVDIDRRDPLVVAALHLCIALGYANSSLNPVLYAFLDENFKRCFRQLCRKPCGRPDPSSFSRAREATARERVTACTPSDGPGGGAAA
# How it was run: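 Radioligand displacement on membranes from CHO cells expressing the receptor, read by filter scintillation counting 1 h after dosing. Duplicate single-point screen at 25 uM, then concentration series for actives; loss of signal versus DMSO.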
# [10] = tested on: rat Adrenergic, Alpha 1B Receptor (Adra1B), gene 24173; assay: NVS_GPCR_rAdra1B: NovaScreen (NVS) G Protein-Coupled Receptor Assay for rat Adrenergic, Alpha 1B Receptor (Adra1B) (AID 2283297)
# How it was run: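 Rat liver membranes, radioligand displacement with filter-based scintillation detection, 1 h incubation. Primary screen in duplicate at 25 uM; actives retested in concentration series; activity relative to DMSO.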
smiles,measurement,setting,value
CN(C)C(=S)S,AC50,[1],4 µM (active)
same,AC50,[2],25 µM (active)
same,AC50,[3],6.66 µM (active)
O=C1C=CC(=O)c2ccccc21,AC50,[1],1.1 µM (active)
Cc1cc(Cl)ccc1OC(C)C(=O)O (stereo not given),outcome,[4],inactive
O=c1oc2ccccc2c(O)c1C(CC(O)c1ccc(-c2ccc(Br)cc2)cc1)c1ccccc1 (stereo not given),AC50,[1],23.9 µM (active)
same,AC50,[5],12.2 µM (active)
same,AC50,[3],13.7 µM (active)
O=S(=O)(C(Cl)(Cl)Cl)C(Cl)(Cl)Cl,AC50,[3],7.84 µM (active)
N#CCCC(Br)(C#N)CBr (stereo not given),AC50,[5],0.594 µM (active)
same,AC50,[2],4.83 µM (active)
same,AC50,[3],20.6 µM (active)
c1ccc2sc(SNC3CCCCC3)nc2c1,AC50,[1],0.0784 µM (active)
same,AC50,[5],1.12 µM (active)
[Cl][Sn]([c]1ccccc1)([c]1ccccc1)[c]1ccccc1,AC50,[1],2.13 µM (active)
same,AC50,[5],1.29 µM (active)
same,AC50,[3],0.664 µM (active)
Oc1cc(Cl)c(Cl)cc1Cl,AC50,[6],10.2 µM (active)
O=C(O)COc1cc(Cl)c(Cl)cc1Cl,outcome,[5],inactive
CCOC(=O)C(SP(=S)(OC)OC)c1ccccc1 (stereo not given),outcome,[1],inactive
Oc1cccc(-c2ccccc2)c1,outcome,[5],inactive
CCOP(=O)(OCC)OC(=CCl)c1ccc(Cl)cc1Cl,AC50,[5],0.35 µM (active)
Cc1ccc(OP(=O)(Oc2ccc(C)cc2C)Oc2ccc(C)cc2C)c(C)c1,AC50,[1],8.63 µM (active)
Oc1c(Cl)cc(Cl)cc1Cl,outcome,[7],inactive
COC(=O)Nc1cccc(OC(=O)Nc2cccc(C)c2)c1,AC50,[6],25 µM (active)
CCOC(=O)CCN(SN(C)C(=O)Oc1cccc2c1OC(C)(C)C2)C(C)C,outcome,[1],inactive
O=C(N[C@H]1CN2CCC1CC2)c1ccc2c(c1)OCCO2,outcome,[5],inactive
same,outcome,[8],inactive
CCCCCCCCCCCCc1cccc(S(=O)(=O)O)c1,outcome,[1],inactive
same,AC50,[9],11.8 µM (active)
same,outcome,[4],inactive
same,AC50,[5],8.31 µM (active)
same,AC50,[3],14.4 µM (active)
same,AC50,[10],22.5 µM (active)
Oc1ccc(Cc2ccc(O)cc2)cc1,outcome,[5],inactive
Nc1ccc(N)cc1,AC50,[1],5.13 µM (active)
CCOP(=O)(OCC)SCCSCC,outcome,[3],inactive
CCOP(=S)(OCC)SCS(=O)(=O)C(C)(C)C,outcome,[5],inactive
OC(Cc1ccccc1Cl)(Cn1[nH]cnc1=S)C1(Cl)CC1 (stereo not given),AC50,[1],15.3 µM (active)
CCN(N=O)C(N)=O,outcome,[1],inactive
